Source: PubChem (National Center for Advancing Translational Sciences (NCATS))
The list is not random: actives were taken first. Their share in the collection is about 21%.
ClpP mod – qHTS Assay for Activators of ClpP; purified B. subtilis ClpP, FRET peptide cleavage, 20 min; ATP-dependent Clp protease proteolytic subunit (Bacillus subtilis (strain 168)), P80244; Potency, µM (doses to about 57.5 µM), inactives show at the highest dose activity change, negative = active; AID 651965, 2013; hit rate 1.9% among 340,000; active means well fitted falling curve with a large enough effect; inconclusive means small, poorly fitted or top-dose-only effect; inactive means no such curve, though single readings can be large or run the other way; further: potency means the concentration at half of the fitted maximal effect; the source files actives as falling curves though it sought activators and does not explain the sign; nearly all actives have a fitted effect of over 65% in size
Target sequence (P80244 whole entry, looked up): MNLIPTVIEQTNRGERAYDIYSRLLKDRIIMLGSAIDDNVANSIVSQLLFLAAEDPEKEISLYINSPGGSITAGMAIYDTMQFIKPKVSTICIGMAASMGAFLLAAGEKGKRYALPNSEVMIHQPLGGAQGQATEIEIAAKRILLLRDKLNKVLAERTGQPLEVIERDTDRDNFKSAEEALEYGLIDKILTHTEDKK
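Purified B. subtilis ClpP, 10 microg/mL final in Tris/HCl pH8 with KCl, BSA, glycerol and Tween-20, cleaved an Abz/nitrotyrosine-quenched decapeptide. Fluorescence (ex 320, em 430) was read at 0 and 20 min at room temperature. Delta was normalized to 5.8 microM ADEP and DMSO/no-enzyme controls.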
TDP1 cell CPT – qHTS for Inhibitors of human tyrosyl-DNA phosphodiesterase 1 (TDP1): qHTS in cells in presence of CPT; AID 686979, 2013; Potency, µM (highest dose often 46.2 µM), inactives show at the top dose activity change, negative = growth inhibition, hits mostly inhibitors; chicken DT40 Tdp1-/-;hTDP1 cells + 20 nM CPT, ATP luminescence, 48 h; hit rate 12% among 420,000; further: potency means the concentration at half of the fitted maximal effect; on the % scale 0 is the no-effect control and ±100 the full control effect; nearly all actives have a fitted effect of over 55% in size
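Cell growth measured by CellTiter-Glo luminescence after a minimum 48 h, 37 C compound exposure with 20 nM CPT in Tdp1-knockout DT40 cells stably expressing hTDP1, seeded 400/well; qHTS titration format.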
DT40 TDP1 no CPT – qHTS for Inhibitors of human tyrosyl-DNA phosphodiesterase 1 (TDP1): qHTS in cells in absence of CPT | DT40 Tdp1-/- hTDP1 cells, no CPT, ATP luminescence, 48 h | Potency, µM (top dose mostly 46.2 µM), for the others: at the top dose activity change, negative = growth inhibition, hits mostly inhibitors | hit rate 15% among 420,000; further: potency means the concentration at half of the fitted maximal effect; on the % scale 0 is the no-effect control and ±100 the full control effect; nearly all actives have a fitted effect of over 55% in size
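DT40 Tdp1-/-;hTDP1 cells, no CPT (DMSO vehicle only), 400 cells/well; compounds pin-transferred; ≥48 hr, 37 °C; CellTiter-Glo 30 min RT dark, luminescence read.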
DRD3 antagonist – qHTS of D3 Dopamine Receptor Antagonist: qHTS | D3R cells, DiscoveRx beta-arrestin luminescence, antagonist mode; hits give low values | D(3) dopamine receptor (Homo sapiens), P35462 | max response, negative = inhibition, % | AID 652054, 2013 | hit rate 2.5% among 360,000; in the data active means max response below about -50%; inconclusive means no clear call, values can overlap the other calls; further: on the % scale 0 is the no-effect control and ±100 the full control effect
Target sequence (P35462 whole entry, looked up): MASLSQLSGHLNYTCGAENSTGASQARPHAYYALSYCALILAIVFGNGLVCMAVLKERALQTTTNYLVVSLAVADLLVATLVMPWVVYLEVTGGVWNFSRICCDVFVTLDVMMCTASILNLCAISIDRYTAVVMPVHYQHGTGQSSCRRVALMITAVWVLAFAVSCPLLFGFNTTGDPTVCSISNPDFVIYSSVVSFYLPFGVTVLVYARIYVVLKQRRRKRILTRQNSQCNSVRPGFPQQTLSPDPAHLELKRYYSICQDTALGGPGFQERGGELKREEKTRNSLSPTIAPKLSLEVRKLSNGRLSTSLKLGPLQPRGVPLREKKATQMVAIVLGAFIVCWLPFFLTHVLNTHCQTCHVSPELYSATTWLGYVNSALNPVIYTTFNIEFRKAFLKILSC
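Cells plated overnight at 1500 cells/well, then exposed to library compounds with dopamine controls for 90 minutes at 37 degrees C. DiscoveRx reagent added for 30–60 minutes at room temperature; luminescence read, quantitative HTS format.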
IL1B secr inh – qHTS for Inhibitors of Inflammasome Signaling: IL-1-beta AlphaLISA Primary Screen; THP-1 LPS/ATP IL-1B secretion, AlphaLISA, 16 h; hits give low values; activity change, % at 57.5 µM; hit rate 4.7% among 360,000; in the data active means activity change below about -50%; inconclusive means mostly about -30% to -49%; further: on the % scale 0 is the no-effect control and ±100 the full control effect
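THP-1 cells pretreated 1 hr with compounds (up to 57.5 uM final), then stimulated with LPS (250 ng/mL final) plus ATP (1.25 mM final); secreted IL-1B measured by AlphaLISA after 16 hr, decreased signal indicating inhibition.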
DRD3 agonist – qHTS of D3 Dopamine Receptor Agonist: qHTS | D(3) dopamine receptor (Homo sapiens), P35462 | D3R DiscoveRx beta-arrestin cells, luminescence, 90 min | max activation, % | hit rate 0.58% among 410,000; in the data active means max activation above about 30%; further: 0% is about no effect
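Agonist mode: compounds and dopamine controls were applied to plated cells for 90 min at 37 degrees C after an overnight attachment at 1500 cells/well. Luminescent read-out followed 30 - 60 minutes at room temperature with DiscoveRx detection reagent.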
Active calls of the source: *; ? = inconclusive; nt = no result shown; ! = not confirmed by another sample. Unless noted, the call rests on the fitted dose curve; in most records, active means well fitted inhibition curve with a large enough effect; inconclusive means small, poorly fitted or top-dose-only effect; inactive means flat fitted curve, though single readings scatter.

SMILES	ClpP mod	TDP1 cell CPT	DT40 TDP1 no CPT	DRD3 antagonist	IL1B secr inh	DRD3 agonist
CCC(Sc1nc2nccnc2c(=O)n1Cc1ccc(C)cc1)C(=O)NC1CCCCC1 (centres undefined)	0%	?	?	nt	nt	-6
CCOC(=O)C1=C(c2ccccc2)NC(=O)NC1c1cc(Cl)c(O)c(OC)c1 (centres undefined)	nt	-22%	?	5	-2	0
CC(C)(C)c1ccc(C(=O)NC(=S)NCc2cccnc2)cc1	-1%	16µM*	18µM*	5	4	2
O=C(COC(=O)c1c[nH]c(=O)[nH]c1=O)Nc1ccccc1Br	1%	12%	2%	6	15	-2
COc1ccc(CCNC(=O)C(C)n2nc(C)c3c(C)n(-c4ccc(C)cc4)nc3c2=O)c(OC)c1 (centres undefined)	-2%	23µM*	?	20	-50*	3
Cc1cccc(NC(=O)CSc2nc3ccccc3nc2N2CCCCC2)c1	?	29µM*	?	11	-4	5
COc1cc(CNC2CCCC2)cc(Cl)c1OCc1ccc(F)cc1	0%	?	15µM*	59	?	3
O=C(O)P(=O)(O)O	nt	5%	-1%	nt	nt	6
Cc1ccc(NC(=O)C2CCN(c3nnc(C)c4c(C)n(-c5ccccc5)nc34)CC2)cc1Cl	-1%	-2%	?	nt	nt	-7
CCCCSc1nc(C)c(C(C)=O)cc1C#N	-2%	13%	5%	-52*	7	-5
FC(F)(F)Oc1ccccc1C(c1nnnn1C1CCCC1)N1CCN(C/C=C/c2ccccc2)CC1 (centres undefined)	-2%	?	16µM*	-97*	-26	-15
CC1C=CC=CC=CC=CC=CC=CC=CC(OC2OC(C)C(O)C(N)C2O)CC2OC(O)(CC(O)CC(O)C(O)CCC(O)CC(O)CC(=O)OC(C)C(C)C1O)CC(O)C2C(=O)O (centres undefined)	-19%	4.6µM*	3.3µM*	-24	63	-14
CCOc1ccc(CCNC(=O)Cn2ncc3c([nH]c4ccccc43)c2=O)cc1OCC	-4%	-5%	7%	nt	nt	4
CCCCn1cc(S(=O)(=O)c2cc(C)ccc2C)c(=O)c2cc(F)c(F)cc21	2%	?	?	nt	nt	1
CC(C)N1C(=O)C(O)(C2COC(C)(C)CC2=O)c2ccccc21 (centres undefined)	-5%	5.8µM*	7.3µM*	6	-3	-3
CCCOc1cccc(C(=O)Nc2ccc3c(c2)OCCO3)c1	-2%	-71%	23µM*	-2	-4	8
Cc1[nH]c2ccccc2c1C(=O)CN1CC(C)OC(C)C1 (centres undefined)	0%	3%	-20%	1	22	-14
N#Cc1c(C(F)(F)F)cc(-c2cccs2)nc1SCC(=O)Nc1ccc(Cl)cc1	38%	16µM*	?	nt	nt	6
O=C(Nc1ccc(F)c(F)c1)c1ccc(F)c(S(=O)(=O)N2CCC3(CC2)OCCO3)c1	2%	16µM*	13µM*	4	-60*	2
Cc1ccc(-n2nc3c(N4CCC(C(=O)NCCc5cccs5)CC4)nnc(C)c3c2C)cc1	-2%	26µM*	29µM*	?	-4	-14
O=C(OCc1cn([C@@H]2C[C@H](c3ccccc3)N(Cc3cccs3)C[C@H]2O)nn1)c1ccccc1	6%	-12%	-27%	18	10	3
Cc1ccc(CN2CC[C@H]3C=CCc4cccc(c43)C2)cc1	-4%	?	21µM*	-123*	19	-71
Cc1cccc(CC2C(=O)Nc3ccccc32)c1 (centres undefined)	1%	?	21µM*	nt	nt	0
CCC(C)[C@H]1CNC(=S)N1CCc1cc(C(F)(F)F)cc(C(F)(F)F)c1 (some centres undefined)	5%	?	21µM*	-16	-55*	-2
CCOC(=O)C(CC)Sc1ccc2nnc(-c3cccnc3)n2n1 (centres undefined)	5%	14µM*!	?	2	27	0
SMILES	ClpP mod	TDP1 cell CPT	DT40 TDP1 no CPT	DRD3 antagonist	IL1B secr inh	DRD3 agonist
Cn1c2c(sc1=O)CCC2	nt	-1%	1%	4	2	-7
O=C(CSC1=NCCS1)NC(NC(=O)CSC1=NCCS1)c1ccccc1	nt	-2%	-28%	-5	-22	12
O=C(NCCc1csc2nc(-c3ccc(F)cc3)nn12)c1cccc(C(F)(F)F)c1	-3%	?	?	nt	nt	6
Cc1ccccc1C(=O)c1cccn1CC(=O)NCc1ccccc1Cl	-4%	?	1%	-8	0	6
CCOc1ccccc1NC(=O)CN1C(=O)COc2ccc(C)cc21	-1%	4%	-29%	6	-7	0
Cc1ccc(/C=N/NC(=O)c2cc3c(ccc4ccccc43)o2)cc1[N+](=O)[O-]	1%	26µM*	?	0	-17	-4
O=C(CC(=O)c1ccccc1O)c1ccc(F)cc1	2%	10µM*	12µM*	5	37	0
Cc1nc2ccc(Br)cn2c1C(=O)N/N=C\c1ccccc1Cl	0%	?	?	2	6	1
Cc1ccc(NC2CCCN(C(=O)CCC3=NNC(=O)CC3)C2)cc1C (centres undefined)	-3%	-17%	-7%	-10	0	2
COC(=O)c1sc(-c2ccccc2)cc1NC(=O)Nc1ccc(F)cc1	32µM*	?	?	nt	nt	4
O=C(Nc1ccn(CCCNCC2CCCCC2)c(=O)n1)OCc1ccccc1	-1%	?	?	-15	-21	-11
CCCCCN1C(C(=O)c2ccccc2)=C(NC(C)=O)c2ccccc2S1(=O)=O	-1%	16µM*	18µM*	nt	nt	-27
COc1ccccc1CN1CC[C@@]2(CCCN(C(=O)c3c(C)noc3C)C2)C1	nt	-4%	-17%	nt	nt	nt
CCS(=O)(=O)c1nc(S(=O)(=O)c2ccc(Cl)cc2)c(NCCOC)s1	1%	-20%	-3%	-11	-2	0
